Shown are actives, neighbours in structure and some others; about 2.4% of the full set was active somewhere.
Cruzain Triton – cruzain (T. cruzi) inhibition with detergent; P25779; purified cruzain, Z-FR-AMC fluorescence, 0.01% Triton; Potency, µM, inactives show max response, negative = inhibition, usual class: inhibitors; 200,000 compounds, 0.43% hits;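 note: plate controls were neutral wells for no effect and buffer without enzyme for full effect; nearly all actives have a fitted effect of over 40% in size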
Target sequence (P25779 123-467 limits assumed): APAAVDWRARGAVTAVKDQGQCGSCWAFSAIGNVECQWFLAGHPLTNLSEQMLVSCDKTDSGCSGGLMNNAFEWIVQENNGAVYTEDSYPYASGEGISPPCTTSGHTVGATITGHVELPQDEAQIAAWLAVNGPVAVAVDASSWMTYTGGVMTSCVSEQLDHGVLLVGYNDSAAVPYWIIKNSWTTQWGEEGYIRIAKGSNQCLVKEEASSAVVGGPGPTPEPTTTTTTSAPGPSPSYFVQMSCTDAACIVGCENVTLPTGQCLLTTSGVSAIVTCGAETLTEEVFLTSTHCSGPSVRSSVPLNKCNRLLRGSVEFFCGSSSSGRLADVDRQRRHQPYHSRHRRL
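Sodium acetate buffer (100 mM, pH 5.5) containing 5 mM DTT and 0.01% Triton X-100 hosted 1.5 nM cruzain and test compound for 15 min at room temperature. Cleavage of 2 uM Z-FR-AMC was then tracked by fluorescence.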
Cruzain noTriton – cruzain (T. cruzi) inhibition without detergent; P25779; Potency, µM, inactives show max response, negative = inhibition, usual class: inhibitors; 200,000 compounds, 2.3% hits; purified cruzain, Z-FR-AMC fluorescence, no detergent; AID 1476;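 note: plate controls were enzyme without inhibitor for no effect and buffer without enzyme for full effect; nearly all actives have a fitted effect of over 40% in size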
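Purified cruzain at 1.5 nM, pre-incubated 15 min with compound at room temperature in 100 mM sodium acetate pH 5.5, 5 mM DTT, 0.00005% Triton X-100. Reaction started with 2 uM Z-FR-AMC; AMC fluorescence increase over 60 s gives rate.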
Active calls of the source: *; ? = inconclusive. Calls come from the whole dose curve; as a rule, active = well fitted curve in the direction sought with a large enough effect; inconclusive = small, poorly fitted or top-dose-only effect, or another doubt; inactive = no such curve, though single readings can be large; an effect the other way counts as inactive or inconclusive. Potency is the fitted concentration of half-maximal effect.

SMILES	Cruzain Triton	Cruzain noTriton
Cc1csc(SCC(=O)c2cc(C)n(Cc3cccs3)c2C)n1	-3%	7%
Nc1ccc[n+](Cc2ccccn2)c1	-3%	-16%
COc1ccccc1Nc1nc(-c2cccc(N3C(=O)c4ccccc4C3=O)c2)cs1	-3%	7.9µM*
C=C(C)[C@@H]1CCC2(C(=O)O)CC[C@]3(C)[C@H](CC[C@@H]4[C@@]5(C)CCC(=O)C(C)(C)[C@@H]5CC[C@]43C)[C@@H]12 (stereo not given in full)	2%	5µM*
COc1ccc(-c2cn3nc(N4CCCC(C(=O)NCc5ccc(Cl)cc5)C4)sc3n2)cc1 (stereo not given)	14µM*	-2%
Cc1cccc(Nc2nnc(SCC(=O)NC(=O)Nc3ccc4c(c3)OCCO4)s2)c1	-2%	16µM*
Cc1ccc(C(=O)NCC(=O)OCC(=O)c2ccc3c(c2)OCCO3)cc1C	13µM*	13µM*
COc1ccc(C(=O)NC(=O)N2CCCCC2)cc1	-2%	1%
Cc1ccc(Nc2nc(N)c([N+](=O)[O-])c(N3CCC(C)CC3)n2)cc1C	-11%	24%
CCc1ccc(S(=O)(=O)c2cnc(SCC(=O)Nc3ccc(OC)cc3OC)[nH]c2=O)cc1	-22%	16%
Cc1cccc(CC2S/C(=N/c3ccccn3)NC2=O)c1 (stereo not given)	1%	1%
CCc1ccc(-n2nc3ccc(NC(=O)c4ccc5c(c4)OCO5)cc3n2)cc1	-1%	10µM*
O=C(N/N=C/c1ccccc1Cl)c1n[nH]c2c1CCCC2	0%	25µM*
O=C(NCCc1ccc(Cl)cc1)c1ccc2c(c1)N(Cc1cccc(Cl)c1)C(=O)c1ccccc1S2(=O)=O	1%	10µM*
CCn1c(N2CCN(S(=O)(=O)c3ccccc3C(F)(F)F)CC2)nc2ccccc21	1%	11%
CCOC(=O)c1cc(-c2ccccc2)sc1NC(=O)C(C)N1C(=O)c2ccccc2C1=O (stereo not given)	-5%	25µM*
O=C(Oc1ccc([N+](=O)[O-])cc1)c1cccnc1	-4%	9%
CCOC(=O)c1c(O)c2c([nH]c1=O)CCCC2	3%	-3%
COc1ccc(-c2cc(C(=O)Nc3cccc(C(C)=O)c3)no2)cc1	0%	20µM*
CCOC(=O)c1c(NC(=O)C2=C(C)NC(=S)NC2c2ccc(F)cc2F)sc(C)c1C (stereo not given)	-4%	?
COC(=O)CSc1nc2ccc(NC(=O)CSc3nnnn3Cc3ccccc3)cc2s1	-11%	7%
CC1=C(c2ccc(C)cc2)S(=O)(=O)N(Cc2ccc(C(=O)NCc3ccccc3)cc2)C1=O	-5%	?
Cc1ccc(CSc2nc(-c3cccs3)ccc2C#N)cc1	-3%	25µM*
Cc1ccc2oc3c(c(=O)c2c1)C(c1cccc(Br)c1)N(Cc1ccco1)C3=O (stereo not given)	7%	25µM*
O=C(O)c1cccnc1SC1CC(=O)N(CCc2ccccc2)C1=O (stereo not given)	2%	-5%
SMILES	Cruzain Triton	Cruzain noTriton
COc1ccc(OC)c(Nc2ncnc3c2cnn3-c2cccc(C)c2)c1	-10%	?
O=C(/C=C/c1ccc2c(c1)OCO2)NCc1ccco1	-9%	-18%
O=c1c(-c2cccc(Cl)c2)nc2cncnc2n1-c1ccccc1	-2%	-28%
O=C(O)c1ccc2c(c1C(=O)O)C(=O)OC2(c1ccc(O)cc1)c1ccc(O)cc1	0%	-3%
CCOc1ccc2[nH]c(=O)c(CN(CCO)Cc3nnnn3CCc3ccccc3)cc2c1	-2%	6%
Cc1cc(N2CCCCC2)n2nc(C)c(-c3ccccc3)c2n1	-8%	1%
CCCn1c(N)c(C(=O)CSc2nc(C)cs2)c(=O)[nH]c1=O	7%	7%
CN1C(=O)C2(c3ccccc31)N(c1cccc(F)c1)C(=O)CS2(=O)=O (stereo not given)	-6%	-7%
O=C(CSc1nc2ccccc2o1)Nc1cc(C(F)(F)F)ccc1N1CCOCC1	-5%	-1%
COc1ccc(COc2cc(-c3cccc(OC)c3)nc3ccc(NC(=O)c4ccc(N(C)C)cc4)cc23)cc1	-2%	6.3µM*
CCCCOCCCn1c(-c2ccco2)nc2nc3ccccc3nc21	28µM*	?
CCOC(=O)c1c(NC(=O)CSc2nnc3ccccn23)sc2c1CCC2	-7%	13%
COc1ccc(C)cc1NC(=O)C(OC(=O)CNC(=O)c1cccc(F)c1)c1ccccc1 (stereo not given)	?	13µM*
Cc1cccc(C)c1NC(=O)c1nc(S(C)(=O)=O)ncc1N(Cc1ccc(F)cc1)Cc1ccco1	-5%	-6%
CC(C)c1ccc(/C=C/C(=O)Nc2nncs2)cc1	-5%	?
Cc1ccc2[nH]c(=O)c(CN(Cc3cccs3)Cc3nnnn3CC3CCCO3)cc2c1 (stereo not given)	1%	?
O=C(COc1ccc(/C=N/NC(=O)c2cc3ccccc3o2)cc1Cl)Nc1ccccc1	22µM*	20µM*
Cc1nnc(NC(=O)C2c3ccccc3Oc3ccccc32)s1	-5%	8%
CC(=O)c1c(C)c2c(n1CCN(C)C)CCCC2	-2%	-9%
CCCn1c2ccccc2c2nnc(SC(CC)C(=O)Nc3cc(C)on3)nc21 (stereo not given)	-14%	-21%
CC(C)c1ccc(NC(=O)C(c2ccccc2)N2CCN(C=O)CC2)cc1 (stereo not given)	1%	?
Cc1ccc(C(=O)NCc2ccc3c(c2)OCO3)cc1S(=O)(=O)N1CCOCC1	-3%	9%
CC(Sc1nc2c([nH]c3ccccc32)c(=O)n1-c1ccccc1)c1ccccc1 (stereo not given)	-2%	7.9µM*
COC(=O)c1c(NC(=O)c2ccccc2N(C)S(=O)(=O)c2ccccc2)sc2c1CCCC2	-7%	25µM*
CC12CCC(C(=O)N(CSC(=S)N/N=C\c3ccccc3)C1=O)C2(C)C (stereo not given)	-3%	-1%
SMILES	Cruzain Triton	Cruzain noTriton
COc1cccc(C2C3=C(N=c4s/c(=C\c5ccc(O)cc5)c(=O)n42)c2ccccc2CC3)c1OC (stereo not given)	-2%	?
Cc1ccccc1Nc1sc(C(=O)c2ccccc2)c(N)c1S(C)(=O)=O	-11%	-8%
CC12CCC(C(=O)N(CSC(=S)N/N=C\c3ccccc3Cl)C1=O)C2(C)C (stereo not given)	3%	16µM*
Cc1ccc(-c2nnc3ccccc3c2C(=O)Nc2ccc(F)cc2)cc1	-1%	-10%
CCN(CC)S(=O)(=O)c1cccc(C(=O)Nc2cc3oc4ccccc4c3cc2OC)c1	-5%	?
COc1ccc2cc(CNc3ccc(C)cc3)c(=O)n(CC(=O)Nc3ccc(OC)c(Cl)c3)c2c1	-2%	?
Cc1ccc(S(=O)(=O)N2CCN(c3ccc(S(=O)(=O)N4CCOCC4)cn3)CC2)cc1	6%	19%
COc1ccc(C(=O)Nc2ccc3nc(SCC(=O)N4CCc5ccccc54)sc3c2)cc1	-1%	14%
Cc1ccc(S(=O)(=O)Nc2nc3ccccc3nc2NCc2ccco2)cc1	-9%	?
CCOc1ccccc1NC(=O)CC1Nc2ccccc2NC1=O (stereo not given)	-9%	?
CC(C)CCNC(=O)c1cc(-c2ccc(Br)s2)nc2ccccc12	-2%	3.2µM*
Cc1cc2nc(NC3=NCN(CCN4CCOCC4)CN3)nc(C)c2cc1C	-7%	-6%
CSc1nnc([C@@H](NC(=O)OC(C)(C)C)C(C)C)o1	0%	1%
COc1ccc(-c2nn3c(-c4ccc(F)cc4)nnc3s2)cc1	2%	?
CC(NC(=O)c1cc(-c2ccc(Br)cc2)on1)c1ccccc1 (stereo not given)	7%	16µM*

Bioassay records deposited in PubChem BioAssay by National Center for Advancing Translational Sciences (NCATS).
